The supplement of paper PMC6609913
Counter-ions that a name gives are not always drawn. ± gives the standard deviation of the averaged measurements. Over roughly 1,300 compounds, “normalised cell viability” has its median near 1; the lowest 2% begin near 0.15. This excerpt belongs to a sample that is enriched for the lowest values.

Tested on: V-C8 + BRCA2 (BRCA2-proficient hamster cells)
Assay: normalised cell viability (fraction of plate median); higher = more viable cells (less toxic)
Settings: 5 µM
Outline: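 In two screens, library drugs at 5 μM were given for 3 days (screen 1) or 6 days (screen 2) to hamster V-C8 cells without BRCA2 and V-C8 cells with BRCA2 restored, seeded 24 h earlier in 96-well plates. A resazurin assay gave the cell viability readout, expressed as modified robust per cent of sample against the plate median, with triplicate wells averaged.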

Row | Compound | normalised cell viability (treatment time: 3 days) | normalised cell viability (treatment time: 6 days)
1 | CCCN[C@H]1CCc2nc(N)sc2C1 [Pramipexole] | 0.9625 ± 0.0076 | 0.987 ± 0.022
2 | COc1cc2c(cc1OC)C(=O)C(CC1CCN(Cc3ccccc3)CC1)C2 (stereo unspecified) [Donepezil hydrochloride] | 1.007 ± 0.0092 | 1.05 ± 0.074
3 | CNC[C@H](O)[C@@H](O)[C@H](O)[C@H](O)CO [Meglumine] | 0.938 ± 0.094 | 0.983 ± 0.037
4 | CCCCCCCCCCCCCCCC[N+](C)(C)CCN(Cc1ccc(OC)cc1)c1ncccn1 [Thonzonium bromide] | 0.787 ± 0.094 | 0.74 ± 0.19
5 | C1CCC(C(CC2CCCCN2)C2CCCCC2)CC1 (stereo unspecified) [Perhexiline maleate] | 0.135 ± 0.0029 | 0.125 ± 0.015
6 | CCCCCN(CCCCC)C(=O)C(CCC(=O)O)NC(=O)c1ccc(Cl)c(Cl)c1 (stereo unspecified) [Lorglumide sodium salt] | 1 ± 0.032 | 1.04 ± 0.015
7 | CCCCCNC(=N)N/N=C/c1c[nH]c2ccc(OC)cc12 [Tegaserod maleate] | 0.1362 ± 0.0013 | 0.155 ± 0.022
8 | NC12CC3CC(CC(C3)C1)C2 [Adamantamine fumarate] | 0.885 ± 0.035 | 0.95 ± 0.053
9 | CN1C2CCCC1CC(NC(=O)c1nn(C)c3ccccc13)C2 (stereo unspecified) [Granisetron] | 1.03 ± 0.036 | 1.01 ± 0.017
10 | CN[C@H](CC(C)C)C(=O)N[C@H]1C(=O)N[C@@H](CC(N)=O)C(=O)N[C@H]2C(=O)N[C@H]3C(=O)N[C@H](C(=O)N[C@H](C(=O)O)c4cc(O)cc(O)c4-c4cc3ccc4O)[C@H](O)c3ccc(c(Cl)c3)Oc3cc2cc(c3O[C@@H]2O[C@H](CO)[C@@H](O)[C@H](O)[C@H]2O[C@H]2C[C@](C)(N)[C@H](O)[C@H](C)O2)Oc2ccc(cc2Cl)[C@H]1O [Vancomycin hydrochloride] | 0.177 ± 0.0067 | 0.17 ± 0.018
11 | CC1(C)OC(=O)NC1=O [Dimethadione] | 1.08 ± 0.064 | 0.964 ± 0.043
12 | C[N+](C)(C)CCOC(N)=O [Carbachol] | 0.953 ± 0.043 | 1.01 ± 0.036
13 | c1ccc2c(c1)CCCc1cc(NCCN3CCOCC3)nnc1-2 | 0.803 ± 0.038 | 0.87 ± 0.091
14 | Nc1ccc(C(=O)NCC(=O)O)cc1 [Aminohippuric acid] | 1.04 ± 0.027 | 1.11 ± 0.076
15 | Nc1ccn([C@@H]2O[C@H](CO)[C@@H](O)C2(F)F)c(=O)n1 [Gemcitabine] | 0.212 ± 0.014 | 0.183 ± 0.0099
16 | CNC(=O)c1c(I)c(C(=O)NCC(=O)Nc2c(I)c(C(=O)O)c(I)c(C(=O)NCCO)c2I)c(I)c(N(C)C(C)=O)c1I [Ioxaglic acid] | 1 ± 0.058 | 1.11 ± 0.086
17 | COC(=O)Nc1nc2ccc(SC(C)C)cc2[nH]1 [Methiazole] | 0.231 ± 0.016 | 0.245 ± 0.017

Row | Compound | normalised cell viability (treatment time: 3 days) | normalised cell viability (treatment time: 6 days)
18 | CC(C)/N=c1\cc2n(-c3ccc(Cl)cc3)c3ccccc3nc-2cc1Nc1ccc(Cl)cc1 [Clofazimine] | 0.274 ± 0.021 | 0.346 ± 0.037
19 | CN1[C@@H]2CC[C@H]1C[C@@H](OC(=O)c1c[nH]c3ccccc13)C2 [Tropisetron HCl] | 1.05 ± 0.12 | 1.24 ± 0.074
20 | CCCN(CCC)C(=O)C(CCC(=O)O)NC(=O)c1ccccc1 (stereo unspecified) [Proglumide] | 0.993 ± 0.11 | 0.986 ± 0.14
21 | CN(C)C(=O)C(CCN1CCC(O)(c2ccc(Cl)cc2)CC1)(c1ccccc1)c1ccccc1 [Loperamide hydrochloride] | 0.687 ± 0.041 | 0.67 ± 0.057
22 | CC1CC(OC(=O)c2ccccc2O)CC(C)(C)C1 (stereo unspecified) [Homosalate] | 1.03 ± 0.04 | 1.02 ± 0.074
23 | O=C(NCCO[N+](=O)[O-])c1cccnc1 [Nicorandil] | 1.11 ± 0.072 | 1.11 ± 0.13
24 | CCN(CC)CCOC(=O)C1(c2ccc([N+](=O)[O-])cc2)CCCC1 [Nitrocaramiphen hydrochloride] | 1.06 ± 0.024 | 1.038 ± 0.0056
25 | CC(=O)OC[C@H]1O[C@@H]([S-])[C@H](OC(C)=O)[C@@H](OC(C)=O)[C@@H]1OC(C)=O.CCP(CC)CC.[Au+] [Auranofin] | 0.126 ± 0.0085 | 0.128 ± 0.012
26 | Cc1nnc(SCC2=C(C(=O)O)N3C(=O)[C@@H](NC(=O)Cn4cnnn4)[C@H]3SC2)s1 [Cefazolin sodium salt] | 1.1 ± 0.034 | 1.01 ± 0.12
27 | COc1ccc2[nH]cc(CCNC(C)=O)c2c1 [Melatonin] | 1.22 ± 0.097 | 0.928 ± 0.048
28 | CCCC1O[C@@H]2C[C@H]3[C@@H]4CCC5=CC(=O)C=C[C@]5(C)[C@H]4[C@@H](O)C[C@]3(C)[C@]2(C(=O)CO)O1 (stereo partly specified) [Budesonide] | 0.9516 ± 0.0071 | 0.936 ± 0.024
29 | CC[C@@H](CO)NCCN[C@@H](CC)CO [Ethambutol dihydrochloride] | 1.05 ± 0.058 | 1 ± 0.011
30 | C[C@H]1O[C@H](O[C@H]2[C@H](O)[C@@H](O)[C@@H](O[C@H]3[C@H](O)[C@@H](O)C(O)O[C@@H]3CO)O[C@@H]2CO)[C@H](O)[C@@H](O)[C@@H]1N[C@H]1C=C(CO)[C@@H](O)[C@H](O)[C@H]1O (stereo partly specified) [Acarbose] | 0.928 ± 0.072 | 1.03 ± 0.056
31 | CCOCCn1c(N2CCCN(C)CC2)nc2ccccc21 [Emedastine] | 1.07 ± 0.11 | 1.06 ± 0.032
32 | CCOC(=O)OC(C)OC1=C(C(=O)Nc2ccccn2)N(C)S(=O)(=O)c2ccccc21 (stereo unspecified) [Ampiroxicam] | 1 ± 0.034 | 0.994 ± 0.079
33 | Cc1onc(-c2ccccc2)c1C(=O)N[C@@H]1C(=O)N2[C@@H]1SC(C)(C)[C@@H]2C(=O)O [Oxacillin sodium] | 1.04 ± 0.042 | 0.989 ± 0.025
